# PubChem BioAssay (NCATS)
# “And” between values parts separate entries of the source, which are not always exact repeats. Identical values can stand only once. Inconclusive results are not listed. The source made the active and inactive calls. Calls come from the whole dose curve.
# Assay: qHTS Assay for Lipid Storage Modulators (AID 1519); for activity change, negative = inhibition: % is set by controls: 0 for no effect and ±100 for the full control effect
# Conditions: Drosophila S3 cells, BODIPY lipid droplet/cell ratio, laser cytometry, cells loaded with oleic acid
# Description: NIH Molecular Libraries Probe Production Centers Network [MLPCN]
# NIH Chemical Genomics Center [NCGC]
# Assay Submitter (PI): Beller, Mathias; Max-Planck-Institut fur Biophysikalische Chemie
# NCGC Assay Overview: Storing lipids as a reservoir for energy or the anabolism of elementary metabolites is a common feature of probably all cells and is conserved from bacteria to humans. The universal cellular lipid storage organelle is the so-called lipid storage droplet (LD). Although ubiquitous, LDs share a simple structure composed of a hydrophobic core that harbors the storage lipids, which is shielded by a droplet-specific phospholipid monolayer to which proteins are attached. The current model of LD biogenesis involves an incorporation of the lipid core into the membrane leaflets of the endoplasmic reticulum (ER) followed by a subsequent budding-like maturation of a LD, which ultimately pinches off. Once released, LD volume can increase by localized lipogenesis or fusion of existing droplets. Storage lipids are re-mobilized enzymatically by lipase activity. Lipase regulation in the adipocyte is heavily studied and involves multiple components including catecholamine signaling, the LD-associated proteins Perilipin and comparative gene identification-58 (CGI-58) and at least two lipases named hormone sensitive lipase (HSL) and adipocyte triglyceride lipase (ATGL). LD regulation outside of the adipocyte is poorly understood and only few components are known. However, there is an urgent need to learn more about ectopic fat depots as mislocalized storage of lipids, for example in the liver or muscle, is an eminent health problem associated with insulin resistance or the metabolic syndrome. We developed a laser-scanning cytometer assay to enable 1,536-well screening and combined the results of the small molecules screen with an RNAi database based on lipid storage.
# NCGC Assay Protocol Summary:
# We dispensed 4 uL of cells at 1.25 x 10^6 cells/mL into LoBase Aurora COC 1,536-well plates (black walled, clear bottom) with a bottle-valve solenoid-based dispenser (Aurora) to obtain 5,000 cells/well. Triacsin C (Sigma-Aldrich T-4540), an inhibitor of long-chain fatty acyl CoA synthetase that blocks synthesis of triglycerides, was used as a positive control for lipid under-storage. A total of 23 nL of compound solution of different concentrations were transferred to the assay plates using a Kalypsys pin tool equipped with a 1,536-pin array containing 10-nL slotted pins (FP1S10, 0.457-mm diameter, 50.8 mm long; V&P Scientific). One microliter of oleic acid (400 uM) was added, and the plate was lidded with stainless steel rubber gasket lined lids containing pinholes. […] Fluorescence was detected by excitation of the fluorophores with a 488-nm laser on an Acumen Explorer (TTP Lab Tech). The total intensity in channel 1 (500-530 nm) reflected lipid droplet accumulation. […] The ratio of the total intensity in PMT channel 1 over total intensity of channel 3 was also calculated. Percent activity was computed relative to an internal control (100% inhibited lipid droplet deposition due to the presence of 20 uM Triacsin C), which was added to 32 wells/plate.
# [1] = measured here: cell count channel max response
# [2] = measured here: lipid channel max response
SMILES,"activity change, negative = inhibition (at 25.7 µM (top of the series))","activity change, negative = inhibition (at 57.5 µM (top of the series))",max response [1],max response [2]
CC(=O)CCCCn1c(=O)c2c(ncn2C)n(C)c1=O,-2.17% (inactive),7.3% (inactive),6.56% and 15.7%,4.54% and 26.5%
COCCCCC(=NOCCN)c1ccc(C(F)(F)F)cc1,0.501% (inactive),–,5.99%,5.1%
CCN1CCC[C@H]1CNC(=O)c1cc(S(N)(=O)=O)ccc1OC,-2.7% (inactive),-2.29% (inactive) and -0.529% (inactive),-6.81% and 8.22% and 14.9%,-10.9% and 9.44% and 14.1%
NC(N)=Nc1nc(CSCC/C(N)=N/S(N)(=O)=O)cs1,-0.328% (inactive),0.654% (inactive),10.2% and -8.15%,9.12% and -7.51%
Nc1ncnc2c1ncn2[C@@H]1O[C@@H](CO)[C@H](O)[C@H]1O,-0.901% (inactive),–,-3.51%,-9.07%
COc1ccccc1N1CCN(CCCNc2cc(=O)n(C)c(=O)n2C)CC1,0.233% (inactive),1.54% (inactive),-9.35% and -6.19%,-9.3% and -4.74%
CC/C(=C(\c1ccccc1)c1ccc(OCCN(C)C)cc1)c1ccccc1,–,6.58% (inactive),6.28%,15.3%
C[C@]12CCC3c4ccc(O)cc4CCC3C1CCC2=O (stereo partly drawn),–,3.27% (inactive),-11.3%,-4.67%
COc1ccc(C2Sc3ccccc3N(CCN(C)C)C(=O)C2OC(C)=O)cc1 (stereo not drawn),–,6.14% (inactive),15.8%,23.3%
c1ccc2c(Cc3c[nH]c4ccccc34)c[nH]c2c1,–,12.9% (inactive),7.31%,20.3%
O=C1NC(=O)C(c2ccccc2)(c2ccccc2)N1,–,7.13% (inactive) and 0.319% (inactive),12.1% and -15.7%,24.5% and -14.7%
O=c1c(-c2ccc(O)cc2)coc2cc(O)ccc12,–,2.37% (inactive) and 2.36% (inactive) and 1.08% (inactive),20.5% and -6.62% and -6.98%,24.2% and -1.3% and -6.64%
O=C(O)c1cc(O)c2c(c1)C(=O)c1cccc(O)c1C2=O,–,8.11% (inactive),13.4%,21.8%
